# NPC1 prom act: qHTS Assay for NPC1 Promoter Activators | actives 2.4% (n = 320,000) | Huh7 NPC1 promoter luciferase reporter, 24 h | Potency, µM (series often up to 9.22 µM), for the others: at the highest dose activation, most hits filed as activators; further: % of control where 0% means no effect; nearly all actives have a fitted effect of over 60% in size
#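 Huh7 cells stably carrying NPC1 promoter–luciferase, plated in Opti-MEM with 10% FBS for 2 h, were exposed to compound in DMSO for 24 h at 37 °C; luciferase reagent was added for 10 min and luminescence read.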
# FLuc modulator: qHTS profiling assay for firefly luciferase inhibitor/activator using purifed enzyme and Km concentrations of substrates (counterscreen for miR-21 project). Luciferin 4-monooxygenase (Photinus pyralis), P08659. purified FLuc, Km substrates, luminescence inhibition. Potency, µM (top dose mostly 57.5 µM), without a hit: at the top dose activity change, negative = inhibition, hits mostly inhibitors. actives 6.9% (n = 360,000). AID 588342, 2011;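 further: plate controls were vehicle for no effect and reference inhibitor for full effect; nearly all actives have a fitted effect of over 55% in size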
# Target sequence (P08659 whole entry, looked up): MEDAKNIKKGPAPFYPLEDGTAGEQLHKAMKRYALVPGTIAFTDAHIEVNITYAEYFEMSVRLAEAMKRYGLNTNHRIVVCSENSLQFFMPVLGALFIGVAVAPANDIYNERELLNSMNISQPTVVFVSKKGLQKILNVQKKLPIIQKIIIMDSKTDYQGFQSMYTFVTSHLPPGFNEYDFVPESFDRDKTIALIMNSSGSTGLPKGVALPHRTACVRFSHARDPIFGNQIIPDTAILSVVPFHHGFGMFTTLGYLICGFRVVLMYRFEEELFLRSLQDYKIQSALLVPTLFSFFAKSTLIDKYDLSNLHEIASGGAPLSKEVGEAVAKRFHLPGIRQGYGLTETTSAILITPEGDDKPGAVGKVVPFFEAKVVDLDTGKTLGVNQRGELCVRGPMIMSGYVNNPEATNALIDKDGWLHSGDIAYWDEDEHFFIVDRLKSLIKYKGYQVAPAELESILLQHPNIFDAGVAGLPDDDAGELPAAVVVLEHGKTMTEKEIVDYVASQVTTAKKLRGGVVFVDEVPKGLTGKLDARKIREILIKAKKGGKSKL
#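 Purified P. pyralis luciferase (10nM final) with 10uM D-luciferin and 10uM ATP (Km levels) in 50mM Tris acetate pH 7.5, 10mM Mg acetate, 0.01% Tween-20, 0.05% BSA; qHTS 6-point titration, ~60 µM downward; luminescence read.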
# KinaseGlo FLuc: Counterscreen for Luciferase (Kinase-Glo TM) Inhibition; Luciferin 4-monooxygenase (Photuris pensylvanica), Q27757; Kinase-Glo luciferase, ATP luminescence, 8 min; Potency, µM (titrated, usually from 38.3 µM), inactives show at the highest dose activity change, negative = inhibition, most hits filed as inhibitors; actives 0.28% (n = 200,000); further: on the % scale 0 is the no-effect control and ±100 the full control effect; nearly all actives have a fitted effect of over 60% in size
#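 Compounds were added to a substrate mix at pH 7.2 (50 mM imidazole, 10 uM ATP, within the enzyme's linear range), followed by Kinase-Glo detection reagent; luminescence was measured after 8 minutes at ambient temperature.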
# ELG1 genotox: qHTS screen for small molecules that induce genotoxicity in human embryonic kidney (HEK293T) cells expressing luciferase-tagged ELG1 | AID 504466, 2011 | actives 1.3% (n = 330,000) | Potency, µM (highest dose often 46 µM), without a hit: at the top dose activity change, positive = activation, usual class: activators | HEK293T ELG1-luciferase reporter, luminescence, 16 h; further: % of control where 0% means no effect; nearly all actives have a fitted effect of over 60% in size
#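 Cells (2,000/well) expressing the ELG1-luciferase fusion are dosed by pin tool and kept 16 hr at 37 °C, 5% CO2. Signal comes from ONE-Glo luciferase reagent after 30 min at room temperature.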
# Rab9 prom act: qHTS Assay for Rab9 Promoter Activators; Huh7 Rab9 promoter-luciferase reporter, luminescence, 24 h; Potency, µM (titrated, usually from 9.22 µM), inactives show at the top dose activation, negative = inhibition, most hits filed as activators; actives 2.8% (n = 320,000); further: % of control where 0% means no effect; nearly all actives have a fitted effect of over 60% in size
#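 Luciferase signal after 10 min detection reagent at ambient indicates Rab9 promoter upregulation; stably transfected Huh7 cells were treated 24 h with compound in DMSO at 37 °C, 5% CO2.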
# SMN2 splice enh: qHTS Assay for Enhancers of SMN2 Splice Variant Expression; AID 1458, 2008; actives 2.8% (n = 210,000); HEK293 SMN2-luciferase splicing reporter, luminescence, 30-36 h; Potency, µM (series often up to 46.1 µM), for inactives: at the top dose activity change, positive = activation, most hits filed as activators; further: % of control where 0% means no effect; nearly all actives have a fitted effect of over 55% in size
#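 qHTS luciferase splicing reporter: luminescence rises when SMN2 exon 7 is included in transfected HEK293 cells. Compound exposure lasted 30-36 h at 37C, with 4.5 mM final sodium butyrate as control, followed by a ONE-Glo read.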
# * hit, by the source's call; ? = inconclusive; . = no result given; [ ] = dose if it differs, or a comment. This is a sample that favours compounds with a hit; in the whole collection about 7.5% have one here. The call rests on the fitted dose curve; in most records, active means well fitted curve in the direction sought with a large enough effect; inconclusive means small, poorly fitted or top-dose-only effect, or another doubt; inactive means no such curve, though single readings can be large; an effect the other way counts as inactive or inconclusive. Potency means the concentration at half of the fitted maximal effect.
SMILES,NPC1 prom act,FLuc modulator,KinaseGlo FLuc,ELG1 genotox,Rab9 prom act,SMN2 splice enh
CCCCOc1ccc(C(=O)N=c2sccn2C)cc1OC,3.5µM*,12µM*,.,?,2.8µM*,.
C/C(=N\NC(=O)c1c(Cl)c(C)nn1C)c1ccc(NC(=O)c2ccncc2)cc1,1%,4%,0%,-2%,-3%,-57%
CSc1nsc2nc(=O)c(/C=C3\C(C)=Nc4ccc(C)cc43)c(N)n12,-12%,13µM*,4%,-23%,-10%,-47%
CC(C)c1nn2c(=O)cc(COC(=O)CNC(=O)c3ccccc3)nc2s1,.,-6%,.,.,.,.
COc1ccc(CCN(C)CCCN2CCc3cc(OC)c(OC)cc3CC2=O)cc1OC,.,.,1%[39.9 µM],.,.,-4%
Cc1ccc2nc(-c3ccc(NS(=O)(=O)c4ccc(F)c(F)c4)cc3)sc2c1,2.8µM*,1.2µM*,-3%,?,1.6µM*,?
Oc1ccc(Nc2ncnc3c2oc2ccccc23)cc1,?,15µM*,.,?,?,.
O=C(C[n+]1ccccc1)N/N=C/c1ccc(Br)cc1,-1%,.,.,-1%,-2%,.
O=C(N/N=C/c1ccccn1)c1ccc(NC(=O)c2cccc([N+](=O)[O-])c2)cc1,6%,?,0%,-4%,9%,1%
O=C(NCCCc1ccc(F)cc1)C1CCC(=O)N(CCCN2CCCC2=O)C1 (centres undefined),-1%,6%,.,2%,-4%,.
COc1ccc(C(=O)O/N=C(\N)c2ccc(OC)c(OC)c2)cc1,26%,7.6µM*,.,?,?,.
Cc1ccc(NC(=O)c2c(O)c3ccccc3n(C)c2=O)nc1,3.5µM*,?,-3%,15%,12%,?
COc1cccc(NC(=O)C2CCN(C(=O)NC3CCCCC3)CC2)c1,1%,1%,.,0%,-3%,.
COc1cc(CO)ccc1OCc1ccc(Cl)nc1,2.5µM*,12µM*,.,16µM*,3.2µM*,.
COc1cccc(C(=O)Nc2cc(-c3ccccc3)no2)c1,.,1.2µM*,.,.,.,16µM*
O=C(/C=C/c1ccc(O)cc1)c1ccccc1,3%,2.7µM*,.,?,?,.
CCOc1ccc(N2CC(C(=O)Nc3ccccc3N3CCOCC3)CC2=O)cc1 (centres undefined),-3%,3%,6%,-3%,-1%,-19%
CCOc1ccc(N(CC(=O)Nc2ccc(C)c(C)c2)S(C)(=O)=O)cc1,2.8µM*,11µM*,.,?,?,.
CCN1CCN(c2cc(C)c3cc(NC(=O)c4cc(OC)cc(OC)c4)ccc3n2)CC1,26%,17µM*,.,?,28%,15%
CCCCOc1ccc(C(=O)Nc2cc(-c3ccc(C)cc3)no2)cc1,.,5%,.,.,.,4%
CCCCOC(=O)Nc1ccc(N2CCOCC2)cc1,?,15µM*,-1%,?,3.2µM*,11µM*
N#Cc1ccccc1NS(=O)(=O)c1cc2c3c(c1)CCC(=O)N3CCC2,0%,13%,.,0%,-6%,.
CCC(/C=C1\Sc2ccc(OC)cc2N1CCO)=C\c1sc2ccc(OC)cc2[n+]1CCO,-4%,15µM*,10µM*,-11%,-9%,-74%
CCCCN(CCCC)C(=S)N/N=C/c1c(C)[nH]n(-c2ccccc2)c1=O,-8%,-3%,1%,-7%,-9%,-75%
CCOc1ccccc1CNC(=O)CCn1cccn1,.,-4%,.,.,.,.
SMILES,NPC1 prom act,FLuc modulator,KinaseGlo FLuc,ELG1 genotox,Rab9 prom act,SMN2 splice enh
Cc1ccc2c(c1)C1CN(C)CCC1N2S(=O)(=O)c1ccccc1F (centres undefined),-3%,0%,.,0%,-3%,.
O=C(NN1C(=O)/C(=C/C=C/c2ccco2)SC1=S)c1ccccc1O,2%,19µM*,.,2%,-3%,.
COc1cccc(/C=N/Nc2ncnc(N)c2[N+](=O)[O-])c1OC,1.8µM*,4.8µM*,-22%,?,0.56µM*,3.2µM*
Cc1c(C(=O)Nc2cccc([N+](=O)[O-])c2)cnn1-c1ccccc1,2.8µM*,9.5µM*,.,?,2.5µM*,.
CCOC(=O)CCN(c1ccccc1)S(=O)(=O)c1ccc2[nH]c(=O)ccc2c1,.,-5%,.,.,.,.
Cc1ncc(CO)c(CNc2ccc(-c3nc4ccccc4[nH]3)cc2)c1O,1µM*,3.4µM*,.,?,1.6µM*,.
Cc1ccc(C(=O)CCC(=O)Nc2ccccc2F)cc1,14%,?,.,14%,17%,.
COc1ccc(OC)c(NC(=O)CCN2CC(C)CC(C)C2)c1 (centres undefined),2%,-8%,.,-2%,0%,.
COC(=O)CCC(=O)COc1ccccc1C#N,-1%,-12%,5%,?,6%,-3%
COc1ccc(NC(=O)c2ccc3snnc3c2)cc1OC,.,-17%,.,.,.,6%
O=C1N/C(=N\N=C\c2ccc3ncccc3c2)SC1Cc1ccc(SC(F)F)cc1 (centres undefined),?,0.54µM*,-3%,?,?,13µM*
N/C(=N\OC(=O)/C=C/c1ccc(Br)cc1)c1ccccn1,1.8µM*,9.5µM*,-6%,?,2.2µM*,18µM*
Cc1ccc2nc(-c3ccncc3)cc(C(=O)N3CCOCC3)c2c1,-3%,-2%,.,-3%,-1%,.
Cc1ccccc1C(=O)Nc1cccc(C(=O)Nc2ccccc2C(=O)O)c1,-1%,27µM*,.,-3%,-3%,.
Cc1oc2cc3oc(=O)c(CCC(=O)NCCC(=O)O)c(C)c3cc2c1C,-4%,12µM*,.,11%,0%,.
O=C(N/N=C/c1ccc(N2CCOCC2)cc1)c1cccs1,2.8µM*,8.5µM*,?,?,?,11µM*
COc1ccc(C)cc1-n1nnc(-c2nc(-c3ccccc3Cl)no2)c1N,.,-17%,.,.,.,.
Cc1cccc(C)c1-n1c(C)cc(/C=N/NC(=O)c2ccncc2)c1C,0%,-23%,-1%,3%,0%,2%
CN(C(=O)Cn1c(=O)n(CCC(=O)NCc2ccc3c(c2)OCO3)c(=O)c2sccc21)c1ccccc1,.,3%,.,.,.,-3%
N=c1oc2ccc(Br)cc2cc1C(=O)NCc1ccccc1,-6%,-1%,.,14%,6%,.
COCCN(C(=O)Nc1ccc(OC)cc1)c1nc2ccccc2s1,12%,-22%,.,1%,9%,.
Cc1n[nH]c(=O)c2c(NC(=O)CSc3nc4ccccc4c(=O)n3CCCO)oc(C)c12,0%,5%,.,1%,-2%,.
Cc1ccc(SCC(=O)c2c(C)nc3cc(C)ccn23)cc1,-6%,0%,3%,5%,-2%,10%
